Source: PubChem (National Center for Advancing Translational Sciences (NCATS))
GCN5L2 inh: blocks human GCN5L2 histone acetyltransferase | Potency, µM (top dose mostly 58.9 µM), for inactives: top-dose activity change, negative = inhibition, actives largely listed as inhibitors | Q92830 | AID 504327 | hit rate 0.21% among 390,000 | GCN5L2 HAT assay, ThioGlo1 CoA-SH fluorescence; note: potency is the fitted concentration of half-maximal effect
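Free CoA generated was detected with ThioGlo1 (50uM) fluorescence at Ex340nm/Em540nm, read immediately and after 20 min at room temperature. Enzyme, 20 nM in HEPES pH 7.5 buffer, saw compounds 15 min before adding 75uM H3(1-25) peptide and 70uM acetyl-CoA.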
PLK1 PBD block: PLK1 (human) polo-box domain binding inhibition; Potency, µM, without a hit: max response, negative = inhibition, actives largely listed as inhibitors; Plk1 PBD binding of FITC phosphopeptide, fluorescence polarization; AID 720504; P53350; hit rate 2.8% among 360,000; note: potency is the fitted concentration of half-maximal effect; series mostly up to about 57 µM; nearly all actives have a fitted effect of over 65% in size
VDR inh: inhibitors of human vitamin D receptor. VDR-SRC2-3 peptide fluorescence polarization, 2 h. Potency, µM, without a hit: max response, negative = inhibition, hits mostly inhibitors. hit rate 0.93% among 400,000. AID 504847; note: potency is the fitted concentration of half-maximal effect
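After 23 nl compound addition and a short centrifugation, plates sat for 2 hours at ambient temperature; polarization of fluorescence then indicated loss of VDR binding to peptide SRC2-3.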
GLS inhibitor: blocks human kidney-isoform glutaminase activity; O94925; Potency, µM (highest dose often 45.5 µM), without a hit: top-dose activity change, negative = inhibition, most hits filed as inhibitors; GLS enzymatic activity, qHTS titration; hit rate 0.21% among 410,000; note: potency is the fitted concentration of half-maximal effect
Target sequence (O94925 whole entry, looked up, canonical isoform): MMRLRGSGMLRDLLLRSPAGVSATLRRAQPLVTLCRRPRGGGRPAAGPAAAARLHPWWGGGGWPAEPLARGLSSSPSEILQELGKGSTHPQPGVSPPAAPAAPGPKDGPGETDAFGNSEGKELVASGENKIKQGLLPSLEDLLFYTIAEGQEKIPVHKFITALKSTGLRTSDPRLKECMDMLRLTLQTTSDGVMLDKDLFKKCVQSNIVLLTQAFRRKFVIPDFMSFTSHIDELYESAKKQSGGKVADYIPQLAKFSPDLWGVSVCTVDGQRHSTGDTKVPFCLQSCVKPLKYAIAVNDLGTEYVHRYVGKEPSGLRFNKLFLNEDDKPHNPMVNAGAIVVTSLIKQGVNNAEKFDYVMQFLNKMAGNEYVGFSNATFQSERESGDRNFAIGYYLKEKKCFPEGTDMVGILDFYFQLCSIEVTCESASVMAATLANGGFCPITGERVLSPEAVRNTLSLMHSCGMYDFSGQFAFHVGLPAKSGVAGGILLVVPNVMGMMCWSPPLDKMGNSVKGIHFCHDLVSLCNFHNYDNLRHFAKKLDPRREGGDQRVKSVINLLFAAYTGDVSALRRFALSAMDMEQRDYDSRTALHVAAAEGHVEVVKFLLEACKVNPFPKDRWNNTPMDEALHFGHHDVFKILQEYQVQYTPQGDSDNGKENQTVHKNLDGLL
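hKGA in 45 mM KH2PO4 (pH 8.2), 0.02% Tween-20 with compound, then 1mM L-Glutamine (stock as added) plus glutamate oxidase/HRP/Amplex red coupling mix. Fluorescence read initially and after 30 min at RT; signal change reflects glutamate formation.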
PI4K2A block: inhibitors of human PI4K2A | Q9BTU6 | purified PI4K2A, ADP-Glo luminescence, 1 h; active compounds read low | activity change, negative = inhibition, % at 76.9 µM | hit rate 0.13% among 420,000 | AID 1346378; in the data active = activity change below about -50%; inconclusive = mostly about -30% to -49%;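 note: -100% = wells without enzyme as full effect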
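PI4K2A activity was measured by ADP-Glo luminescence: enzyme (4 ug/mL stock) and phosphatidylinositol (1.2 mM stock) in Tris pH 7.5/MgCl2/EGTA/Triton X-100 buffer were reacted with ATP (300 microM stock) for one hour at ambient temperature.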
Numbers without * were called inactive; ! = not active in a repeat. Shown are actives, neighbours in structure and some others; about 3.1% of the full set was active somewhere. Unless noted, calls come from the whole dose curve; as a rule, active = well fitted curve in the direction sought with a large enough effect; inconclusive = small, poorly fitted or top-dose-only effect, or another doubt; inactive = no such curve, though single readings can be large; an effect the other way counts as inactive or inconclusive. Unless noted, % is set by controls: 0 for no effect and ±100 for the full control effect.

For O=C(c1ccc(Cl)cc1)[C@@H]1[C@@H]2C(=O)N(c3cccc4ccccc34)C(=O)[C@@H]2C2c3ccccc3C=NN21 (stereo partly specified) the results were GCN5L2 inh -7%, PLK1 PBD block 24µM*, VDR inh -12%, GLS inhibitor 9% and PI4K2A block 4.
`N#Cc1ccccc1OCC(=O)Nc1nc(-c2ccccn2)cs1` gave PLK1 PBD block 27µM*, GLS inhibitor -7% and PI4K2A block -7.
For CCOC(=O)COc1ccc2ccccc2c1/C=C/[N+](=O)[O-] the results were GCN5L2 inh -3%, PLK1 PBD block 6µM*, VDR inh 25µM*, GLS inhibitor 5% and PI4K2A block 17.
`COc1ccc(-c2cc(-c3nnc(SCC(=O)NC4CCCCC4)n3N)[nH]n2)cc1` gave PI4K2A block 1.
CCc1ccc(Cn2ncc3c(C(=O)O)cc(C)nc32)cc1 was read as PLK1 PBD block 27µM*, VDR inh -10%, GLS inhibitor -10% and PI4K2A block 6.
`O=C(NCCc1ccccc1)c1ccc(Cn2c(SCc3ccccc3F)nc3cccnc32)cc1` gave GCN5L2 inh -12%, VDR inh 0%, GLS inhibitor -2% and PI4K2A block -2.
CCCCCC(=O)Nc1sc(C)c(C)c1C#N was read as GCN5L2 inh -17%, PLK1 PBD block 11µM*, VDR inh inconclusive, GLS inhibitor -4% and PI4K2A block 4.
COc1ccc(CC(=O)N2CCN(c3ccccc3F)CC2)cc1OC was read as GCN5L2 inh -6%, PLK1 PBD block 5%, VDR inh -3%, GLS inhibitor -6% and PI4K2A block 1.
`COC(=O)[C@H]1CC2(CC=C(C)C)C(=O)[C@@](CC=C(C)C)(C(=O)C(C(=O)c3ccccc3)=C2OC)C1(C)C` (tested in a mixture with another compound) gave VDR inh -3%.
`COC(=O)[C@@]1(Cc2ccccc2-c2ccco2)C=C[C@H](C)[C@@H](c2ccccc2)N1C(=O)C(F)(F)F` gave VDR inh 45µM*.
Screening CCN(CC)c1ccc2cc(S(=O)(=O)c3ccc(Cl)cc3)c(=O)oc2c1 returned GCN5L2 inh -15%, PLK1 PBD block 19µM*, VDR inh 9%, GLS inhibitor 0% and PI4K2A block -5.
`CC(=O)N1c2ccc(S(=O)(=O)N3CCC(C(=O)NCc4ccc(C)cc4)CC3)cc2CC1C` (stereo unspecified) gave GCN5L2 inh -2%, PLK1 PBD block -9%, VDR inh -8%, GLS inhibitor 2% and PI4K2A block 6.
`COc1ccc(NC(=O)Nc2cc(C)nn2-c2ccccc2)cc1` gave PI4K2A block -1.
`CCCC#Cc1ccc(CC[C@H]2O[C@H]3CC[C@H](CO)O[C@H]3C[C@H]2NC(=O)CN2CCOCC2)cc1` gave PI4K2A block -9.
`CCOCCCNS(=O)(=O)c1ccc(NC(=O)c2ccc(OC)c([N+](=O)[O-])c2)cc1` gave GCN5L2 inh -2%, PLK1 PBD block 3.4µM*, VDR inh inconclusive, GLS inhibitor -5% and PI4K2A block 1.
Screening O=c1c(Cl)c(NCCCO)cnn1-c1nc2ccccc2[nH]1 returned GCN5L2 inh 19%, PLK1 PBD block 13µM*, VDR inh -16%, GLS inhibitor 15% and PI4K2A block -11.
For CSc1nnc(-c2cc3c(s2)-c2ccccc2CC3)o1 the results were GCN5L2 inh -6%, PLK1 PBD block 0%, VDR inh 8%, GLS inhibitor 0% and PI4K2A block -3.
Screening O=C(O)c1sccc1Oc1ccc(F)cc1[N+](=O)[O-] returned GCN5L2 inh -3%, PLK1 PBD block -12%, VDR inh 3%, GLS inhibitor 2% and PI4K2A block -5.
For COC(=O)CSc1nnc(-c2n[nH]c3c2CCC3)n1N the results were PI4K2A block 5.
Screening CN(CCCOC(=O)CC1C=CCC1)C1CN(Cc2cn(Cc3ccccc3Cl)nn2)S(=O)(=O)C1 (stereo unspecified) returned PI4K2A block -3.
CCc1ccc(CN/C=C/C(=O)c2ccc(Br)cc2)cc1 was read as GCN5L2 inh -1%, PLK1 PBD block 24µM*, VDR inh -12%, GLS inhibitor -10% and PI4K2A block 3.
Screening COc1ccc(N2CC(C(=O)Nc3ccccc3C(=O)NCc3ccco3)CC2=O)cc1 (stereo unspecified) returned GCN5L2 inh -18%, PLK1 PBD block -6%, VDR inh 7%, GLS inhibitor 0% and PI4K2A block 9.
For Cn1cc(P(=O)(N2CCOCC2)N2CCOCC2)cc1P(=S)(N1CCOCC1)N1CCOCC1 the results were GCN5L2 inh -18%, PLK1 PBD block 11µM*, VDR inh inconclusive, GLS inhibitor -1% and PI4K2A block -3.
Cc1ccc(S(=O)(=O)/C=C/C#N)cc1 was read as GCN5L2 inh 22µM*!, VDR inh 11µM* and PI4K2A block 6.
For Cc1ccc(NC(=O)CSc2nnc(-c3cc(-c4ccc(Cl)cc4)n[nH]3)n2N)cc1 the results were PI4K2A block -5.
Screening S=c1[nH]c(-c2ccc(Cl)cc2)cs1 returned GCN5L2 inh -21%, PLK1 PBD block 9.5µM*, VDR inh inconclusive, GLS inhibitor -6% and PI4K2A block 3.
Screening CC(C)(C)OC(=O)NCc1cc(F)ccc1/C=C/S(=O)(=O)NCc1ccccc1 returned PI4K2A block -8.
Screening CC(C)(C)c1csc(NC(=O)Cn2c(=O)oc3ccccc32)n1 returned GCN5L2 inh -18%, PLK1 PBD block 27µM*, VDR inh 8%, GLS inhibitor -12% and PI4K2A block -1.
Screening C/C=C\C=C\C(=O)N1CC2(CC(c3cccc(NC(=O)CC(c4ccccc4)c4ccccc4)c3)=NO2)C[C@H]1C(N)=O (stereo partly specified) returned GCN5L2 inh -10%, PLK1 PBD block 34µM*, VDR inh inconclusive, GLS inhibitor -26% and PI4K2A block -19.
Screening NC(=O)c1ccccc1NC(=O)C1CCCO1 (stereo unspecified) returned GCN5L2 inh -1%, PLK1 PBD block -9%, VDR inh -2%, GLS inhibitor -1% and PI4K2A block 20.
`COCCCN(C(=S)Nc1ccc(C)cc1Cl)C(C)c1ccncc1` (stereo unspecified) gave GCN5L2 inh 34%, PLK1 PBD block -5%, VDR inh 11%, GLS inhibitor -1% and PI4K2A block -6.
Screening CCOc1cc2c(C#N)c(N(CC)CC)nc(N)c2c(N)n1 returned PLK1 PBD block -3%, VDR inh 45µM*, GLS inhibitor 2% and PI4K2A block inconclusive.
